Results taken from PubChem BioAssay.
A number with no mark means an inactive call. Where a call stands in place of a potency, no number is given. For some assays here: Potency and affinity values are given separately. Activity calls are given as the source filed them. Unless noted, how the calls were made is not given here.

How the values were obtained:
[1] = antimalarial activity against Dd2 strain (AID 2302;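 active means growth inhibition above 50% at the single 2 µM test dose, taken to imply half-maximal potency below 2 µM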); settings: P. falciparum Dd2 in RBCs, LDH growth readout, 72 h; at 2 µM; stronger effect = higher value
[2] = human hepatoma cell viability loss – ATP luminescence, cytotoxicity control for P. falciparum antimalarial project, primary screen (AID 2303;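 active means inhibition above 50%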); settings: HepG2 viability, 24-48 h, at 10 µM, stronger effect = higher value
[3] = target: L-lactate dehydrogenase (Plasmodium falciparum (isolate CDC / Honduras)) (UniProt Q27743); experiment: PfLDH activity inhibition – cell lysate, 3D7 strain, counter-screen for P. falciparum growth inhibition project (AID 2304); settings: P. falciparum 3D7 crude extract, LDH APAD/NBT absorbance; at 2 µM; stronger effect = higher value
Sequence of L-lactate dehydrogenase (Plasmodium falciparum (isolate CDC / Honduras)) (Q27743 whole entry, looked up): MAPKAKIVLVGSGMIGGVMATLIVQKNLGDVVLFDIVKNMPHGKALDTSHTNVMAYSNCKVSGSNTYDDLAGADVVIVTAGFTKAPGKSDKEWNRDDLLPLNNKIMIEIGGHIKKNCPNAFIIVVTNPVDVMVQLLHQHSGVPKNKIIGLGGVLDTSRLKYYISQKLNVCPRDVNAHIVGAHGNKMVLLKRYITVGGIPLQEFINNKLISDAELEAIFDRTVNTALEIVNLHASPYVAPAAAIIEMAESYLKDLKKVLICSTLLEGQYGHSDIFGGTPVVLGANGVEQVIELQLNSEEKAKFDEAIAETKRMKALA

[4] = inhibition of 3D7 malaria parasite growth – strain 3D7 (AID 2306); settings: P. falciparum 3D7 erythrocytic growth, LDH absorbance, 72 h; at 2 µM; stronger effect = higher value
[5] = target: Calcium-dependent protein kinase 1 (Plasmodium falciparum (isolate 3D7)) (UniProt P62344); experiment: PfCDPK1 kinase inhibitors, biochemical, TCAMS library (AID 1159585; cut-off not given, nearly all actives have IC50 up to about 0.98 µM;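 further: inhibitors leave more ATP so luminescence rises with inhibition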); settings: recombinant PfCDPK1, Kinase-Glo ATP depletion luminescence
Sequence of Calcium-dependent protein kinase 1 (Plasmodium falciparum (isolate 3D7)) (P62344 whole entry, looked up): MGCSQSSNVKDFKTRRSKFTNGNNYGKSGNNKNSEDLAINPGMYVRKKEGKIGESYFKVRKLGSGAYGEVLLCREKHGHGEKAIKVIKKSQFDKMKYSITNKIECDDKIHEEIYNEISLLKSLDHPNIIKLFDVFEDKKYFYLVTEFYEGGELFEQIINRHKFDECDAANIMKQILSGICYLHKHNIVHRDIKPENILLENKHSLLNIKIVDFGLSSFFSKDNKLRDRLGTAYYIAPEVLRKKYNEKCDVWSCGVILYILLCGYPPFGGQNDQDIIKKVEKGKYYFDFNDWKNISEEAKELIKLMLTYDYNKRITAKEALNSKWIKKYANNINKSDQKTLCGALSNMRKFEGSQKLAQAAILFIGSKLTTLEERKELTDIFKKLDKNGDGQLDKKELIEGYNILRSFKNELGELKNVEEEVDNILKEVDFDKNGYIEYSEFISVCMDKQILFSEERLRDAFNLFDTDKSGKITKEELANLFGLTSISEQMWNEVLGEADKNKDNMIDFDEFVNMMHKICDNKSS

[6] = target: Plasmodium falciparum protein kinase 6 (PK6, PF3D7_1337100) (UniProt Q8IDW1); experiment: PfPK6 kinase inhibitors, biochemical, TCAMS library (AID 1159586); settings: recombinant PfPK6, Kinase-Glo ATP depletion luminescence
Sequence of Plasmodium falciparum protein kinase 6 (PK6, PF3D7_1337100) (Q8IDW1 1-305): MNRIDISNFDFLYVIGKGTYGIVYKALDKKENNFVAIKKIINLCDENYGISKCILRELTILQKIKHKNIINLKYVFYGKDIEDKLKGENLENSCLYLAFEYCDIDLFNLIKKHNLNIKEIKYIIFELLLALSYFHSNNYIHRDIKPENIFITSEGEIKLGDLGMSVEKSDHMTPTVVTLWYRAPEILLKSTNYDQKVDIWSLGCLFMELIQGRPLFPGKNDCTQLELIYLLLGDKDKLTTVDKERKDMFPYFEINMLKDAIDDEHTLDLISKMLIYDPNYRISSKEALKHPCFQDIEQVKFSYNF

[7] = target: Protein kinase 7 (PK7), Plasmodium falciparum 3D7 (PF3D7_0213400) (UniProt Q7YTF7); experiment: inhibition of Plasmodium PK7 catalytic activity – biochemical, TCAMS antimalarial set, Kinase-Glo luminescence (AID 1159587); settings: recombinant PfPK7, Kinase-Glo ATP depletion luminescence
Sequence of Protein kinase 7 (PK7), Plasmodium falciparum 3D7 (PF3D7_0213400) (Q7YTF7 1-343): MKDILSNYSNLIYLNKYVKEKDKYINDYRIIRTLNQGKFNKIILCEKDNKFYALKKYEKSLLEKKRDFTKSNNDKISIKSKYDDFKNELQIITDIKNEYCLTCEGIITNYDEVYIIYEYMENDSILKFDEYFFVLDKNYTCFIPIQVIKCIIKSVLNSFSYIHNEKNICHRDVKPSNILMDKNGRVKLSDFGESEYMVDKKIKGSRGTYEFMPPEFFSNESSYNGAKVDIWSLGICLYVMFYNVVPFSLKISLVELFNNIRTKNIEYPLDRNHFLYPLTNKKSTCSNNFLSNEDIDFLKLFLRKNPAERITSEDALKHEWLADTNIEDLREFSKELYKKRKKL

[8] = target: Calcium-dependent protein kinase 4 (Plasmodium falciparum (isolate 3D7)) (UniProt Q8IBS5); experiment: PfCDPK4 kinase inhibitors, biochemical, TCAMS library (AID 1159588; cut-off not given, nearly all actives have IC50 up to about 0.91 µM); settings: recombinant PfCDPK4, Kinase-Glo ATP depletion luminescence
Sequence of Calcium-dependent protein kinase 4 (Plasmodium falciparum (isolate 3D7)) (Q8IBS5 whole entry, looked up): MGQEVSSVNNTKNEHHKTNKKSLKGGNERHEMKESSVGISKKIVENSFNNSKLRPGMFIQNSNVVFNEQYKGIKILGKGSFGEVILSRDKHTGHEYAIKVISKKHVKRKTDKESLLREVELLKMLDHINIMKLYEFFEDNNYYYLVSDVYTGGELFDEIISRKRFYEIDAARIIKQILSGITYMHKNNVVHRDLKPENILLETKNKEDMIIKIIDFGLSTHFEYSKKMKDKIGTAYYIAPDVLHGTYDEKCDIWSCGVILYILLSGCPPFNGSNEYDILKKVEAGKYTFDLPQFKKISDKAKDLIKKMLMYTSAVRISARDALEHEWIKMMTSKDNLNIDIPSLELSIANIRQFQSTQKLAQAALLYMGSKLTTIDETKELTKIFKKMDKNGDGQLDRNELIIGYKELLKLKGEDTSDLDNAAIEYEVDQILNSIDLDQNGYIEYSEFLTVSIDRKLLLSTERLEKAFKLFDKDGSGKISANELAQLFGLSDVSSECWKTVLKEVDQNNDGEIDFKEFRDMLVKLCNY

CC1CN(C(=O)c2sc3ccccc3c2Cl)CC(C)O1 (stereo not given)
growth inhibition [1]: 98% (active)
inhibition [2]: -5%
inhibition [3]: 3%
growth inhibition [4]: 101% (active)
outcome [5]: inactive
outcome [6]: inactive
outcome [7]: inactive
outcome [8]: inactive

Cn1nccc1C(=O)NCCNCc1ccc(-c2ccc(-c3nc4ccc(F)cc4[nH]3)cc2)cc1
growth inhibition [1]: 98% (active)
inhibition [2]: 28%
inhibition [3]: -5%
growth inhibition [4]: 101% (active)
outcome [5]: inactive
outcome [6]: inactive
outcome [7]: inactive
outcome [8]: inactive

COc1c(F)ccc2ncc(Cl)c(CCN3CCC(NCc4ccc5c(n4)NC(=O)CS5)CC3)c12
growth inhibition [1]: 29%
inhibition [2]: 30%
inhibition [3]: 2%
growth inhibition [4]: 98% (active)
outcome [5]: inactive
outcome [6]: inactive
outcome [7]: inactive
outcome [8]: inactive

O=C(Nc1ccc(-c2ccccc2)cc1)Nc1cccc(Cn2ncc(N3CCCNCC3)c(Cl)c2=O)c1
growth inhibition [1]: 52% (active)
inhibition [2]: 14%
inhibition [3]: -1%
growth inhibition [4]: 102% (active)
outcome [5]: inactive
outcome [6]: inactive
outcome [7]: inactive
outcome [8]: inactive

COc1ccc(CCNCCCCCNCCc2ccc(Cl)cc2)cc1OC
growth inhibition [1]: -2%
inhibition [2]: 32%
inhibition [3]: -11%
growth inhibition [4]: 101% (active)
outcome [5]: inactive
outcome [6]: inactive
outcome [7]: inactive
outcome [8]: inactive

COCc1cc(C)nc2sc(C(=O)Nc3cc(C(C)(C)C)ccc3O)c(N)c12
growth inhibition [1]: 57% (active)
inhibition [2]: -9%
inhibition [3]: -2%
growth inhibition [4]: 85% (active)
outcome [5]: inactive
outcome [6]: inactive
outcome [7]: inactive
outcome [8]: inactive

Cc1ccccc1Oc1nc2ccccc2nc1SCC(=O)NC(C)C
growth inhibition [1]: 55% (active)
inhibition [2]: -14%
inhibition [3]: -1%
growth inhibition [4]: 97% (active)
outcome [5]: inactive
outcome [6]: inactive
outcome [7]: inactive
outcome [8]: inactive

O=C(/C=C/c1ccc(Cl)c(Cl)c1)N1CCC(CN2CCC(c3c[nH]c4cnccc34)CC2)CC1
growth inhibition [1]: 100% (active)
inhibition [2]: 39%
inhibition [3]: 7%
growth inhibition [4]: 102% (active)
outcome [5]: inactive
outcome [6]: inactive
outcome [7]: inactive
outcome [8]: inactive

Nc1nccc2ccc(-c3ccc(OCc4ccccc4)cc3)cc12
growth inhibition [1]: 67% (active)
inhibition [2]: 40%
inhibition [3]: -8%
growth inhibition [4]: 101% (active)
outcome [5]: inactive
outcome [6]: inactive
outcome [7]: inactive
outcome [8]: inactive

COc1ccc(OCCCN2CCN(CC(c3ccc(F)cc3)N3CCN(C(C)C)CC3)CC2)c2ccccc12 (stereo not given)
growth inhibition [1]: 32%
inhibition [2]: 30%
inhibition [3]: -1%
growth inhibition [4]: 100% (active)
outcome [5]: inactive
outcome [6]: inactive
outcome [7]: inactive
outcome [8]: inactive

CC(C)CCn1c(Sc2ccc(C#N)c([N+](=O)[O-])c2)nnc1-c1cccc(Cl)c1
growth inhibition [1]: 82% (active)
inhibition [2]: 33%
inhibition [3]: 0%
growth inhibition [4]: 96% (active)
outcome [5]: inactive
outcome [6]: inactive
outcome [7]: inactive
outcome [8]: inactive

O=S(=O)(c1cccc(Br)c1)N1CCCCC(c2ccc(C(F)(F)F)cc2)=N1
growth inhibition [1]: 92% (active)
inhibition [2]: 30%
inhibition [3]: -4%
growth inhibition [4]: 91% (active)
outcome [5]: inactive
outcome [6]: inactive
outcome [7]: inactive
outcome [8]: inactive

CC(C)[C@H](NC(=O)c1ccc(O)c(-c2ccc(Cl)c(Cl)c2)c1)C(=O)NCCN1CCCCC1
growth inhibition [1]: 98% (active)
inhibition [2]: -6%
inhibition [3]: -4%
growth inhibition [4]: 99% (active)
outcome [5]: inactive
outcome [6]: inactive
outcome [7]: inactive
outcome [8]: inactive

O=S(=O)(Nc1cccc(CCN2CCCCC2CCN2CCCC2)c1)c1ccc(-c2ccccc2)cc1 (stereo not given)
growth inhibition [1]: 5%
inhibition [2]: 31%
inhibition [3]: 0%
growth inhibition [4]: 99% (active)
outcome [5]: inactive
outcome [6]: inactive
outcome [7]: inactive
outcome [8]: inactive

CC(C)CCN1CCCN(Cc2cccc(NC(=O)c3ccc(-c4ccccc4)cc3)c2)CC1
growth inhibition [1]: 21%
inhibition [2]: 27%
inhibition [3]: 7%
growth inhibition [4]: 92% (active)
outcome [5]: inactive
outcome [6]: inactive
outcome [7]: inactive
outcome [8]: inactive

CCn1c2ccccc2c2cc(Cc3cnc(N)nc3N)ccc21
growth inhibition [1]: -2%
inhibition [2]: 28%
inhibition [3]: 5%
growth inhibition [4]: 94% (active)
outcome [5]: inactive
outcome [6]: inactive
outcome [7]: inactive
outcome [8]: inactive

CC(C)Sc1nc2c(c(=O)n1CCc1ccccc1)C1(CCCC1)Cc1ccccc1-2
growth inhibition [1]: 88% (active)
inhibition [2]: -3%
inhibition [3]: -4%
growth inhibition [4]: 102% (active)
outcome [5]: inactive
outcome [6]: inactive
outcome [7]: inactive
outcome [8]: inactive

CC(=O)C1=NN(c2ccc(Cl)cc2)C(c2cccs2)N1c1ccccc1 (stereo not given)
growth inhibition [1]: 70% (active)
inhibition [2]: -3%
inhibition [3]: 3%
growth inhibition [4]: 88% (active)
outcome [5]: inactive
outcome [6]: inactive
outcome [7]: inactive
outcome [8]: inactive

COCCN1CCN(Cc2ccc(-c3ccc(-c4nc5ccc(F)cc5[nH]4)cc3)cc2)CC1
growth inhibition [1]: 99% (active)
inhibition [2]: 25%
inhibition [3]: -2%
growth inhibition [4]: 101% (active)
outcome [5]: inactive
outcome [6]: inactive
outcome [7]: inactive
outcome [8]: inactive

COc1ccc2nccc([C@@H](O)CN3CCC(NC(=O)C(c4cc5ccccc5o4)N4CCN(Cc5ccccc5)CC4)CC3)c2c1 (stereo not given in full)
growth inhibition [1]: 75% (active)
inhibition [2]: 30%
inhibition [3]: -5%
growth inhibition [4]: 91% (active)
outcome [5]: inactive
outcome [6]: inactive
outcome [7]: inactive
outcome [8]: inactive

COc1ccc(-c2cnc3[nH]cc(-c4ccc(C(=O)O)cc4)c3c2)cn1
growth inhibition [1]: 99% (active)
inhibition [2]: 35%
inhibition [3]: -1%
growth inhibition [4]: 95% (active)
outcome [5]: inactive
outcome [6]: inactive
outcome [7]: inactive
outcome [8]: inactive

CCC(C)(C)c1ccc(OCCCC(=O)Nc2ccc(Cl)c([N+](=O)[O-])c2)c(C(C)(C)CC)c1
growth inhibition [1]: 88% (active)
inhibition [2]: -1%
inhibition [3]: -8%
growth inhibition [4]: 92% (active)
outcome [5]: inactive
outcome [6]: inactive
outcome [7]: inactive
outcome [8]: inactive

CC(=O)c1ccc(-c2cccc3c(CC(=O)Nc4ccc5nccc(N6CCN(C)CC6)c5c4)cccc23)cc1
growth inhibition [1]: 96% (active)
inhibition [2]: 3%
inhibition [3]: -11%
growth inhibition [4]: 101% (active)
outcome [5]: inactive
outcome [6]: inactive
outcome [7]: inactive
outcome [8]: inactive

Fc1ccc2nc(-c3cccc(-c4ccc(CNCC5CCCO5)cc4)c3)[nH]c2c1 (stereo not given)
growth inhibition [1]: 98% (active)
inhibition [2]: 36%
inhibition [3]: 0%
growth inhibition [4]: 101% (active)
outcome [5]: inactive
outcome [6]: inactive
outcome [7]: inactive
outcome [8]: inactive

CNCCCNCc1ccc(-c2ccc(F)c(Cl)c2)o1
growth inhibition [1]: 12%
inhibition [2]: 22%
inhibition [3]: 0%
growth inhibition [4]: 100% (active)
outcome [5]: inactive
outcome [6]: inactive
outcome [7]: inactive
outcome [8]: inactive

N#Cc1cccc(-c2nc(NCc3cccc(C(F)(F)F)c3)nn2-c2cccc(C(F)(F)F)c2)c1
growth inhibition [1]: 88% (active)
inhibition [2]: 12%
inhibition [3]: 3%
growth inhibition [4]: 94% (active)
outcome [5]: inactive
outcome [6]: inactive
outcome [7]: inactive
outcome [8]: inactive

O=C(NCc1cccc(F)c1)c1ccc(O)c(-c2cc(Cl)cc(Cl)c2)c1
growth inhibition [1]: 99% (active)
inhibition [2]: 0%
inhibition [3]: 1%
growth inhibition [4]: 99% (active)
outcome [5]: inactive
outcome [6]: inactive
outcome [7]: inactive
outcome [8]: inactive

Oc1ccc2[nH]cc(C3CCN(CCCCCCCCCN4CCC(c5c[nH]c6ccc(O)cc56)CC4)CC3)c2c1
growth inhibition [1]: 2%
inhibition [2]: 22%
inhibition [3]: -5%
growth inhibition [4]: 101% (active)
outcome [5]: inactive
outcome [6]: inactive
outcome [7]: inactive
outcome [8]: inactive

OC(CNc1ccnc(Nc2cccc(OCCCN3CCOCC3)c2)n1)c1ccccc1 (stereo not given)
growth inhibition [1]: 25%
inhibition [2]: 48%
inhibition [3]: -4%
growth inhibition [4]: 97% (active)
outcome [5]: inactive
outcome [6]: inactive
outcome [7]: inactive
outcome [8]: inactive

COc1ccc(-c2cccc(NC(=O)c3ccc(C#N)cc3)c2)cc1CN1CCCC1
growth inhibition [1]: 15%
inhibition [2]: 30%
inhibition [3]: -5%
growth inhibition [4]: 98% (active)
outcome [5]: inactive
outcome [6]: inactive
outcome [7]: inactive
outcome [8]: inactive

CCCCCCNC(=O)C(N)CCCC(N)C(=O)NCCCCCC (stereo not given)
growth inhibition [1]: -5%
inhibition [2]: -2%
inhibition [3]: -2%
growth inhibition [4]: 99% (active)
outcome [5]: inactive
outcome [6]: inactive
outcome [7]: inactive
outcome [8]: inactive

CCCC(C)Nc1nc(C)cc(NCCC(=O)Nc2ccc(OC)cc2)n1 (stereo not given)
growth inhibition [1]: 2%
inhibition [2]: 12%
inhibition [3]: -1%
growth inhibition [4]: 97% (active)
outcome [5]: inactive
outcome [6]: inactive
outcome [7]: inactive
outcome [8]: inactive

COc1cc(O)c2c(=O)c(OC)c(-c3cccc(Cl)c3OC3O[C@H](CO)[C@@H](O)[C@H](O)[C@H]3O)oc2c1OC (stereo not given in full)
growth inhibition [1]: 6%
inhibition [2]: 16%
inhibition [3]: -2%
growth inhibition [4]: 101% (active)
outcome [5]: inactive
outcome [6]: inactive
outcome [7]: inactive
outcome [8]: inactive

Cc1ccc(NC(=O)N2CCCN(CCCCCNC(=O)/C=C/c3ccc(Cl)c(Cl)c3)CC2)cc1C
growth inhibition [1]: 4%
inhibition [2]: 62% (active)
inhibition [3]: 1%
growth inhibition [4]: 101% (active)
outcome [5]: inactive
outcome [6]: inactive
outcome [7]: inactive
outcome [8]: inactive

COc1ccc2nccc([C@@H](O)CN3CCC(NC(=O)Cc4cccc5c(Br)cccc45)CC3)c2c1
growth inhibition [1]: 34%
inhibition [2]: 15%
inhibition [3]: -3%
growth inhibition [4]: 99% (active)
outcome [5]: inactive
outcome [6]: inactive
outcome [7]: inactive
outcome [8]: inactive

CCCCCCN(CCCCCC)CC(O)c1cc(-c2ccc(Cl)cc2)nc2c(C)cc(C)cc12 (stereo not given)
growth inhibition [1]: 98% (active)
inhibition [2]: 27%
inhibition [3]: -2%
growth inhibition [4]: 98% (active)
outcome [5]: inactive
outcome [6]: inactive
outcome [7]: inactive
outcome [8]: inactive

CC(C)C[C@@H](/C=N/N1CCOC1=O)NC(=O)[C@H](CC(C)C)NC(=O)c1ccc(OCCN2CCOCC2)cc1
growth inhibition [1]: 87% (active)
inhibition [2]: 5%
inhibition [3]: 6%
growth inhibition [4]: 92% (active)
outcome [5]: inactive
outcome [6]: inactive
outcome [7]: inactive
outcome [8]: inactive

CNc1ccc(CNCc2ccc(-c3ccc(-c4nc5ccc(C(F)(F)F)cc5[nH]4)cc3)cc2)cc1
growth inhibition [1]: 98% (active)
inhibition [2]: 53% (active)
inhibition [3]: -3%
growth inhibition [4]: 101% (active)
outcome [5]: inactive
outcome [6]: inactive
outcome [7]: inactive
outcome [8]: inactive

O=C(Nc1ccc(Cl)c(Cl)c1)N(Cc1ccccc1Br)C1CCNCC1
growth inhibition [1]: 8%
inhibition [2]: 13%
inhibition [3]: 7%
growth inhibition [4]: 96% (active)
outcome [5]: inactive
outcome [6]: inactive
outcome [7]: inactive
outcome [8]: inactive

Cc1ccc(CNC(=O)[C@H](CCCN)Nc2cc(C)nc(NCC3CCCCC3)n2)cc1
growth inhibition [1]: -2%
inhibition [2]: 1%
inhibition [3]: 0%
growth inhibition [4]: 90% (active)
outcome [5]: inactive
outcome [6]: inactive
outcome [7]: inactive
outcome [8]: inactive
